Test results reported in ChEMBL document CHEMBL1201862, “PubChem BioAssay data set” (2004).
The whole screen tested about 400,000 compounds, of which about 2,100 (0.53%) were called active. About 14% were inconclusive and are not listed. How the calls were made is not given here. The sample as a whole holds a higher share of actives than the screen did.

The molecules below were run against Ataxin-2 (Homo sapiens) (UniProt Q99700) (assay: qHTS for Inhibitors of ATXN expression.).
Type: functional

Ataxin-2 (Homo sapiens), sequence (Q99700 whole entry): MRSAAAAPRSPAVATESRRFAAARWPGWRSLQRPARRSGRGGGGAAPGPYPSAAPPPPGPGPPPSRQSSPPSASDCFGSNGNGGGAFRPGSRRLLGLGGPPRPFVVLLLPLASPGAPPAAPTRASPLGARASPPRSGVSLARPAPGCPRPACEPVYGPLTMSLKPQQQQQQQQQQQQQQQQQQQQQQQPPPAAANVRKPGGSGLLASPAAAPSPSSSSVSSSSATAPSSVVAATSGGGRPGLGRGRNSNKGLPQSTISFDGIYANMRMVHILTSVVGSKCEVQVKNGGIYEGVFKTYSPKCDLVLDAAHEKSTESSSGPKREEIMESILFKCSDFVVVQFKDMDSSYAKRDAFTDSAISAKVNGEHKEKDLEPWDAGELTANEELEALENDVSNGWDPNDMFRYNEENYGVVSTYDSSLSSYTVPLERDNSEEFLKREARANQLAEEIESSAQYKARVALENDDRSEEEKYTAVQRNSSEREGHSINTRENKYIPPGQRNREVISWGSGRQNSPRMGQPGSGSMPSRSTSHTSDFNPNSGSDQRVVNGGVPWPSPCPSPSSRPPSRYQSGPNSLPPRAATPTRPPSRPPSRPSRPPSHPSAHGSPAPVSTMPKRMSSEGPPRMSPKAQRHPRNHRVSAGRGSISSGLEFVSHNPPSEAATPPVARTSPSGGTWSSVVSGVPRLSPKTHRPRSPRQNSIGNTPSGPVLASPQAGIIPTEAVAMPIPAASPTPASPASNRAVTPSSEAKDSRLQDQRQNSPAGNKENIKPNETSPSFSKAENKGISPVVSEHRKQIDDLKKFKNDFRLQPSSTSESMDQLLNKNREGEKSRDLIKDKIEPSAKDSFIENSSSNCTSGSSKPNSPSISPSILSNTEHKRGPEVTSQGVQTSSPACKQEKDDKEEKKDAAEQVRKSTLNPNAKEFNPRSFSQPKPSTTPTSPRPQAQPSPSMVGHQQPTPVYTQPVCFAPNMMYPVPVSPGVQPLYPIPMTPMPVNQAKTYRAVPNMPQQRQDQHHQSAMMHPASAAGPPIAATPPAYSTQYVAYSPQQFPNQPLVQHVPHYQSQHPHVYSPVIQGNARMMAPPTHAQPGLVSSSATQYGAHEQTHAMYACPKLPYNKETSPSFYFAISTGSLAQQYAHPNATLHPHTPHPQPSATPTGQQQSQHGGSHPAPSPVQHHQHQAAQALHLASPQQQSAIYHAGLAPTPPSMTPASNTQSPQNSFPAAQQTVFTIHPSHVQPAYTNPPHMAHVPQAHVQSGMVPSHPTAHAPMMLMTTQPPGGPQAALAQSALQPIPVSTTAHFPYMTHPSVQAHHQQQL

SMILES | Potency
Cc1ccc(NC(=O)c2cccc(Oc3ccc([N+](=O)[O-])cc3)c2)c(C(=O)O)c1 | inactive
O=C(CCN1CCOCC1)N/N=C/c1cc(Br)cc(Br)c1O | inactive
COC(=O)c1c(NC(=O)c2ccc(S(=O)(=O)N3CC(C)OC(C)C3)cc2)sc2c1CCN(C)C2 (stereo unspecified) | inactive
O=C(COC(=O)COc1cccc(C(F)(F)F)c1)Nc1ccc(N2CCOCC2)cc1 | inactive
Cc1ccccc1NC(=O)CN1C(=O)S/C(=C\c2ccc(-c3cccc(C(=O)O)c3C)o2)C1=O | inactive
CCN1C=C(C(=O)OC)C(c2cccc(OC)c2OC)C(C(=O)OC)=C1 | inactive
COc1cc(/C=C(\C#N)c2nc3cc(C)ccc3[nH]2)ccc1OC(C)C | inactive
CN(CC(=O)Nc1cccc(C#N)c1)Cc1ccc(Cl)cc1 | inactive
COCCNC(=O)/C(=C/c1ccccc1Cl)c1ccccc1 | inactive
C=CS(=O)(=O)c1c2cc(OC)ccc2nc2ccc(OC)cc12 | inactive
CCOC(=O)c1[nH]c2ccc(F)cc2c1NC(=O)CN1CCN(C/C=C/c2ccccc2)CC1 | 39.8 µM (active)
CCOc1cc(/C=N/NC(=O)Nc2ccccc2)ccc1O | inactive
N=C(NOC(=O)c1ccc2ccccc2c1)c1ccccc1Cl | 39.8 µM (active)
COc1ccccc1NC(=O)c1c(C)nn(-c2ccccc2)c1Cl | inactive
NS(=O)(=O)c1ccc(S(=O)(=O)c2ccccc2)nc1 | inactive
CC(C)C(NC(=O)C1CCCCC1)C(=O)NC1CCCC(C)C1C (stereo unspecified) | inactive
O=C(NCCc1csc(-c2cccnc2)n1)c1ccc(Br)o1 | inactive
CCCCCc1cc(=O)oc2c(C(CCN3CCCC(C)C3)c3ccc(OC)cc3)c(OC)cc(OC)c12 (stereo unspecified) | 31.6 µM (active)
CCn1c(=O)cc(SCC(=O)N2CCN(c3cc(C)ccc3C)CC2)c2ccccc21 | 35.5 µM (active)
NNC(=O)c1cc2c(N3CCC(Cc4ccccc4)CC3)ncnc2s1 | inactive
CCOc1ncccc1C(=O)NC(C)CCc1ccccc1 (stereo unspecified) | inactive
C[C@@H]1CN([C@@H](C)CO)C(=O)c2cccc(NC(=O)C3CCCCC3)c2O[C@@H]1CN(C)Cc1ccc(Cl)c(Cl)c1 | 35.5 µM (active)
CC(=O)c1sc2nsc(SCCN3CCOCC3)c2c1N | inactive
O=[N+]([O-])c1ccc(Sc2ccncn2)c([N+](=O)[O-])c1 | 8.91 µM (active)

SMILES | Potency
CCOC(=O)c1sc(-c2cccc(C(F)(F)F)c2)nc1O | inactive
CCCCn1c(C2CCCCC2)nc2cc3nc(O)c(C(C)C)nc3cc21 | 35.5 µM (active)
COc1ccc(-c2nc3cnccn3c2NCc2ccccc2)cc1SC1CCCCC1 | inactive
c1cc2c(cc1C1CCCCC1)c1c3n2CCCNC3CCC1 (stereo unspecified) | 39.8 µM (active)
CCCCn1nnnc1C(c1cc2ccccc2o1)N(CCN(C)C)Cc1ccccc1 (stereo unspecified) | 28.2 µM (active)
CCC[C@@H](CNC)NC[C@H](Cc1ccccc1)NCCCCc1ccccc1 | 39.8 µM (active)
CCCCCCc1cc2cc(S(=O)(=O)c3ccc(F)c(Cl)c3)c(=O)oc2cc1O | inactive
CCCCc1c(-c2cccc(F)c2)ncn1CCc1ccccc1OC | 39.8 µM (active)
C=CCOc1ccc(C2C(C(=O)c3ccco3)=C(O)C(=O)N2c2nnc(C)s2)cc1 (stereo unspecified) | inactive
CCCc1cc(O)nc(SCC(=O)Nc2ccc(C)c(S(=O)(=O)N3CCCCC3)c2)n1 | inactive
CC(=O)c1ccc(/C=C/c2nc3ccccc3n2C)o1 | inactive
C/C(CC1CC2=C(CC1(C)C)C(C)(C)CCC2)=N\NC(N)=S (stereo unspecified) | 35.5 µM (active)
COc1cc2c(cc1OC)C(SC)=NC1(CCCC1)C2 | 35.5 µM (active)
CC1(C)C(=O)Nc2ccccc2N1C(=O)COC(=O)Cc1ccc(Cl)c(Cl)c1 | inactive
CCC(C)N1CCC2(CC1)N=c1c3c(O)c4c(O)c(C)c5c(c4c1=N2)C(=O)[C@@](C)(OC=C[C@H](OC)[C@@H](C)[C@@H](OC(C)=O)[C@H](C)[C@H](O)[C@H](C)[C@@H](O)[C@@H](C)C=CC=C(C)C(=O)N3)O5 (stereo partly specified) | 22.4 µM (active)
COCCOC(=O)c1c(N)n(CCCN2CCOCC2)c2nc3ccccc3nc12 | inactive
NC(Cc1ccc(F)cc1)c1csc(Nc2nncc3ccccc23)n1 (stereo unspecified) | 39.8 µM (active)
CCOc1ccccc1-n1c(N)c(C(=O)OC)c2nc3ccccc3nc21 | inactive
COc1ccc(C)cc1Nc1n[n+](-c2ccccc2)c(-c2c(OC)ccc3ccccc23)s1 | 20 µM (active)
Cc1ccccc1Cn1c(CN2CCC(C(=O)NCc3cccnc3)CC2)cc2ccccc21 | 31.6 µM (active)
COc1cc(CO)c(Br)cc1OCC(N)=O | inactive
CC(C(=O)NC1CCCCC1)N(Cc1ccc(F)cc1)C(=O)c1snc(C(N)=O)c1N (stereo unspecified) | inactive
COC(=O)C1=NN(c2ccc(OC)cc2)C2C(=O)N(c3ccccc3OC)C(=O)C12 (stereo unspecified) | inactive
Cc1c(-c2ccccc2)c(=O)oc2cc(O)ccc12 | inactive

SMILES | Potency
CNC(=O)c1c(NC(=O)c2ccc(S(=O)(=O)N3CCCC(C)C3)cc2)sc2c1CCC2 (stereo unspecified) | inactive
Cc1cc2c(cc1C)NC(CC(=O)Nc1ccccc1)C(=O)N2 (stereo unspecified) | inactive
CCN(CC)c1ccc(/C=c2\sc3nc4ccccc4n3c2=O)c(O)c1 | inactive
COc1ccccc1C(=O)/C=C/c1ccc(N2CCCCC2)c([N+](=O)[O-])c1 | 39.8 µM (active)
COCCNc1oc(/C=C/c2ccccc2)nc1C#N | inactive
COc1ccc(S(=O)(=O)N2CCN(C(=O)c3cc4c(s3)CCCC4)CC2)cc1 | inactive
O=S(=O)(c1ccc(F)cc1)N1CCc2ccccc2C1 | inactive
CC(NNC(=S)N1CCCCCC1)c1ccc2ccccc2n1 (stereo unspecified) | 12.6 µM (active)
C=CCCCCCCCCC(=O)NNC1CC(=O)N(c2ccccc2)C1=O (stereo unspecified) | inactive
Cc1ccc2c(CNCc3ccc(C)o3)c(C(=O)O)n(Cc3ccc(F)cc3)c2c1 | 35.5 µM (active)
Cc1ccc(NC(=O)CC2Nc3ccccc3NC2=O)cc1C (stereo unspecified) | inactive
O=C(CNC(=O)C1CCCCC1)OCn1nnc2ccccc2c1=O | inactive
COc1ccc(-c2nc3c4ccccc4ccn3c2Cc2ccccc2)cc1OC | 39.8 µM (active)
O=C(COC(=O)c1c(F)cccc1F)NC(=O)NCc1ccccc1 | inactive
CCC(C(=O)NCCc1ccccc1OC)n1nc(C)c2c(C)n(-c3ccccc3)nc2c1=O (stereo unspecified) | inactive
Cc1nccn1CCN(C)Cc1cn(Cc2ccccc2)nc1-c1ccc2c(c1)OCO2 | inactive
COc1ccccc1N1CCN(c2nc(CNC(=O)C3CC34CCCC4)nc3ccccc23)CC1 (stereo unspecified) | 35.5 µM (active)
CCOC(=O)c1sc(NC(=O)CCN2CCN(C)CC2)c(C(=O)OCC)c1C | inactive
CC(=O)c1c(C)[nH]c(C(=O)OCC(=O)c2ccc3c(c2)NC(=O)CO3)c1C | inactive
CC1(C)Cc2c(sc3nc(SCC(=O)O)nc(N)c23)CO1 | inactive
O=C(c1ccccc1NS(=O)(=O)c1ccc([N+](=O)[O-])cc1[N+](=O)[O-])N1O[C@@H]2C=C[C@H]1C2 | 22.4 µM (active)
Nc1[nH]c(C(=O)c2ccccc2)c(-c2ccc(F)cc2)c1C(=O)NCCc1c[nH]c2ccccc12 | 39.8 µM (active)
O=C(C1=CC=CN2CCS(=O)(=O)N=C12)N1CCN(c2cccc(Cl)c2)CC1 | inactive
Cc1[nH]n(-c2ccccc2)c(=O)c1N=Nc1c(O)cc(S(=O)(=O)N(C)C)c2ccccc12 | 4.47 µM (active)

SMILES | Potency
Brc1cccc(CSc2nnc(-c3ccncc3)o2)c1 | inactive
Cc1ccc(C(=O)Nc2nc3n(n2)C(c2ccc(F)cc2)C=C(c2ccccc2)N3)cc1 (stereo unspecified) | inactive
Cc1ccc(CNC(=O)CS(=O)(=O)Cc2nc(-c3ccccc3F)oc2C)cc1 | inactive
Cc1cc(Br)ccc1-n1nc(C)c(/C=N/c2cccc3nsnc23)c1O | inactive
Cc1cnc(NC(=O)CSc2nnc3ncccn23)s1 | inactive
COc1ccc(/C=c2\s/c(=C/C(=O)c3ccc(C)cc3)[nH]c2=O)c(OC)c1 | inactive
Cc1ccc(NCC(=O)Nc2ccc(Br)cc2)cc1C | inactive
Brc1ccccc1OCCCN1CCCC1 | inactive
C[C@@H]1CN([C@H](C)CO)C(=O)c2cccc(NC(=O)Nc3ccc(F)cc3)c2O[C@H]1CN(C)C(=O)Nc1ccc(C(F)(F)F)cc1 | 28.2 µM (active)
CCOC(=O)c1c(NC(=O)c2ccc(S(=O)(=O)N3CCC(C)CC3)cc2)sc2c1CCN(CC)C2 | inactive
Cc1ccc(-c2cc(C(=O)Nc3ccccn3)c3ccccc3n2)o1 | inactive
CC(C)c1ccc(O)c(C(=O)c2cnn(-c3ccccc3)c2)c1 | inactive
CCOC(=O)c1c(N)n(-c2ccc(CC)cc2)c2nc3ccccc3nc12 | inactive
CC1CCCC(NC(=O)c2ccc3c(SCC(=O)O)c4c(nc3c2)CCC4)C1C (stereo unspecified) | inactive
CCCCNc1ccc2c3c(cccc13)C(=O)N(CCCC)C2=O | inactive
CCOC(=O)c1ccc(NC(=O)N2C3CCCC2CC(NC(C)=O)C3)cc1 (stereo unspecified) | inactive
O=C(CCC(=O)N/N=C/c1cc(Cl)cc(Cl)c1O)NCc1ccccc1 | inactive
O=C(N/N=C/c1sc(N2CCOCC2)nc1-c1ccccc1)c1cccc(S(=O)(=O)N2CCCC2)c1 | inactive
Cc1cc2c(cc1C)CSC(c1c(O)ccc3ccccc13)SC2 | 35.5 µM (active)
CC(=O)Oc1ccc(-c2cc3c(OC(C)=O)cc(OC(C)=O)cc3oc2=O)cc1 | inactive
COc1ccccc1-c1sc2ccccc2c1-c1ccc(OCCN2CCCCC2)cc1 | 35.5 µM (active)
CCCN(CC(=O)Nc1ccccc1C)C(=O)c1ccc(N2CCCC2=O)cc1 | inactive
Cc1cc(C)c(C#N)c(SCC(=O)c2ccccc2)n1 | inactive
O=c1c2cc(N3CCOCC3)ccc2[nH]c(=S)n1CCc1ccccc1 | inactive
